# Test results from PubChem BioAssay (EPA / NIEHS).
# Results filed as inconclusive are left out. Activity calls are given as the source filed them. The calls were made as follows: active = hit-call score of the fitted dose curve at least 0.9, where 1 is the maximum; inconclusive = response in the unintended direction; inactive = score below 0.9.
# Biological target: Nuclear receptor subfamily 4 group A member 2 (Homo sapiens) (UniProt P43354)
# Assay: ATG_NURR1_TRANS: Attagene TRANS-FACTORIAL HepG2 Assay for human Nuclear Receptor Related Protein 1 (NURR1) (AID 2282985)
# Conditions: HepG2 Attagene TRANS reporter, mRNA readout
# Experimental: ATG_TRANS is a cell-based, multiplexed-readout assay that uses HepG2, a human liver cell line, with measurements taken at 24 hours after chemical dosing in a 24-well plate.ATG_NURR1_TRANS is one of 30 assay component(s) measured or calculated from the ATG_TRANS assay. It is designed to make measurements of mRNA induction, a form of inducible reporter, as detected with fluorescence intensity signals by Reverse transcription polymerase chain reaction (RT-PCR) and Capillary electrophoresis technology.Data from the assay component ATG_NURR1_TRANS was analyzed into 1 assay endpoint. This assay endpoint, ATG_NURR1_TRANS, was analyzed in the positive analysis fitting direction relative to DMSO as the negative control and baseline of activity. Using a type of inducible reporter, measures of mRNA for gain-of-signal activity can be used to understand the reporter gene at the transcription factor-level as they relate to the gene NR4A2. Furthermore, this assay endpoint can be referred to as a primary readout, because this assay has produced multiple assay endpoints where this one serves a reporter gene function. To generalize the intended target to other relatable targets, this assay endpoint is annotated to the nuclear receptor intended target family, where the subfamily is orphan.
# Human liver HepG2 cells are transiently transfected with multiple reporter transcription units (MRTUs) in 6-well plates using FuGene 6 reagent (Roche; 3 ml FuGene/1 mg DNA). The MRTU constructs are regulated by a cis-regulating element (promoter). […] A major difference between the CIS and TRANS system is that in CIS activities of endogenous TFs are measured, whereas the TRANS assay evaluates changes in activities of exogenous, chimeric NR-Gal4 proteins. […] At the end of 24 hour incubation, total RNA was isolated using TriZol reagent (Invitrogen). The isolated RNA is then reverse-transcribed using oligo(dT) primer and Mo-MLV reverse transcriptase (Invitrogen) with DNAse I (Ambion) treatment for 30 min. The one-tenth of the produced cDNA was amplified by PCR using Taq DNA polymerase (Invitrogen) and two reporter sequence-specific primers. The PCR products were fluorescently labeled by primer extension with 6-arboxyfluorescein (6-FAM) 5'-labeled reporter sequence-specific primer (2 min at 95 C, 20 s at 68 C and 10 min at 72 C) and these products were digested with 5U of HpaI (New England Biolabs) for 2h at 37 C. The fragments were purified using Qiaquick PCR columns (Qiagen), analyzed on an ABI 3130xL genetic analyzer (Applied Biosystems) with peak positions identified by using a set of X-rhodamine (ROX)-labeled MapMarker1000 molecular weight standards (BioVentures). The raw capillary electrophoresis data was processed using Attagraph software (Attagene).
# Sequence of Nuclear receptor subfamily 4 group A member 2 (Homo sapiens) (P43354 whole entry, looked up): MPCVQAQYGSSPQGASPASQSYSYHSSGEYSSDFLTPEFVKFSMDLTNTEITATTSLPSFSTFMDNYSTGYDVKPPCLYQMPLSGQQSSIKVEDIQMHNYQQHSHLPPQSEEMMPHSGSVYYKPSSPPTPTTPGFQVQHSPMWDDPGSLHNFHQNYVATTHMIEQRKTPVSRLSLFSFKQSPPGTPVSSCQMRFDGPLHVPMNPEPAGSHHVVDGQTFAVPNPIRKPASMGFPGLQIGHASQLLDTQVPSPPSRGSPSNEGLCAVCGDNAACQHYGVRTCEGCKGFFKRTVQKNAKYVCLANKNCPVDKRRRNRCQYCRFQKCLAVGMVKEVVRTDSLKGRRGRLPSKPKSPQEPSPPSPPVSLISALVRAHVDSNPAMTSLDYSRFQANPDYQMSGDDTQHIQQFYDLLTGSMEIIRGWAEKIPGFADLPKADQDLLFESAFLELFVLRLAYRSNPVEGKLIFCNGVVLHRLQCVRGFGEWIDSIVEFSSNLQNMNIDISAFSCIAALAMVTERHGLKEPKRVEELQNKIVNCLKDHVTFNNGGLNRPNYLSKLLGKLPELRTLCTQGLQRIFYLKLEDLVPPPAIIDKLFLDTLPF
Compound,outcome,AC50
CC(C)(C)NC(N)=O,inactive,–
CC1(C)[C@H](C(=O)OCc2cccc(Oc3ccccc3)c2)[C@@H]1C=C(Cl)Cl,inactive,–
C=C(C)C(=O)O[C@H]1C[C@@H]2CC[C@@]1(C)C2(C)C,inactive,–
O=c1[nH]nnc2ccccc12,inactive,–
O=C1C(c2[nH]c3ccc(S(=O)(=O)O)cc3c2O)=Nc2ccc(S(=O)(=O)O)cc21,inactive,–
Cc1ncc([N+](=O)[O-])n1C,inactive,–
c1ccc2sc(SN(C3CCCCC3)C3CCCCC3)nc2c1,inactive,–
CCCCOCCOCCOCCOCCO,inactive,–
CCCC(=O)c1cc(O)c(O)cc1O,inactive,–
CC1(C)CCC(C)(C)c2cc(C(=O)Nc3ccc(C(=O)O)cc3)ccc21,inactive,–
ClCCCl,inactive,–
Clc1nc(C(Cl)(Cl)Cl)c(Cl)c(Cl)c1Cl,inactive,–
C#C[C@]1(O)CC[C@H]2[C@@H]3CCC4=Cc5oncc5C[C@]4(C)[C@H]3CC[C@@]21C,inactive,–
COC(=O)OC,inactive,–
CCCCCCCCCCCCCC(=O)O,inactive,–
Cc1c(N(C)C)c(=O)n(-c2ccccc2)n1C,inactive,–
O=C1CCCCCCCCCCCCCCO1,inactive,–
NCCCN1CCOCC1,inactive,–
CCCCCCCCCCCCOCCO,inactive,–
C=O,inactive,–

Compound,outcome,AC50
C=CC(=O)NCOCC(C)C,inactive,–
CCCCC(CC)COCCC#N (stereo not given),inactive,–
COc1ccc(Nc2ccccc2)c(C)c1,–,143 µM (active)
O=C1OC2(c3cc(Br)c(O)c(Br)c3Oc3c2cc(Br)c(O)c3Br)c2c(Cl)c(Cl)c(Cl)c(Cl)c21,inactive,–
CCOc1ccccc1OCC,inactive,–
Nc1cc(Cl)c(O)c(Cl)c1,inactive,–
O=P(c1ccccc1)(c1ccccc1)c1ccccc1,inactive,–
COC(C)CCO (stereo not given),inactive,–
CCCCCCCCCCCCCCCC(=O)OC[C@H](O)[C@H]1OC(=O)C(O)=C1O,inactive,–
COc1nc(C)nc(N)n1,inactive,–
CCC(=O)OCc1ccccc1,inactive,–
CC(C)C[C@H]1C(=O)N2CCC[C@H]2[C@]2(O)O[C@](NC(=O)[C@@H]3C=C4c5cccc6[nH]c(Br)c(c56)C[C@H]4N(C)C3)(C(C)C)C(=O)N12,–,5.67 µM (active)
O=c1cc(-c2ccccc2)oc2cc(O)cc(O)c12,inactive,–
COc1ccnc(CS(=O)c2nc3cc(OC(F)F)ccc3[nH]2)c1OC (stereo not given),inactive,–
CCCCCCCCCCCCCCCCCC(=O)OCC(CC)CCCC (stereo not given),inactive,–
Cc1c(Cl)c(=O)oc2cc(O)ccc12,inactive,–
COCCOCCOCCOCCOCCO,inactive,–
O=C(Nc1ccccc1)c1cc([N+](=O)[O-])ccc1Cl,inactive,–
COc1cc(C(C)(C)C)c(O)c(C(C)(C)C)c1,inactive,–
C/C=C(\C)C(=O)OCc1ccccc1,inactive,–
